Screens from PubChem BioAssay.
Vaccinia mCherry: inhibitors of vaccinia virus infection (mCherry reporter signal) | Vaccinia virus mCherry reporter infection, fluorescence | AID 720579 | actives 0.63% (n = 310,000) | Potency, µM (series often up to 36.5 µM), usual class: inhibitors; calls by dose curve; tested in A549 cells; further: nearly all actives have a fitted effect of over 35% in size
HCV inhibitor: inhibitors of hepatitis C virus infection; Huh7.5.1 HCVcc-Cre infection, luciferase reporter, 44 h; Potency, µM (series often up to 41.8 µM), hits mostly inhibitors; actives 3.4% (n = 340,000); AID 651820; active means well fitted inhibition curve with a large enough effect; inconclusive means small, poorly fitted or top-dose-only effect, or another doubt; inactive means no such curve, though single readings can be large or run the other way
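Reporter virus HCVcc-Cre (~0.5 moi) infects cells exposed to compound; seeding density 1,000 cells/well with 4 h settling beforehand. Luminescence, 15 sec read, taken 44 h post-infection following a 15 min RT substrate incubation.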
Vaccinia Venus: inhibitors of vaccinia virus (Venus reporter). Potency, µM (highest dose often 36.5 µM), actives largely listed as inhibitors. AID 720580. Vaccinia virus Venus reporter expression, fluorescence. actives 0.46% (n = 330,000); calls by dose curve; tested in A549 cells; further: nearly all actives have a fitted effect of over 30% in size
Lassa entry inh: blocks Lassa virus binding to or entry into cells | Lassa virus pseudotype entry inhibition, cell reporter | Potency, µM (titrated, usually from 37.9 µM), usual class: inhibitors | actives 1.2% (n = 300,000); calls by dose curve; tested in HEK293 cells; further: nearly all actives have a fitted effect of over 50% in size
Marburg entry inh: blocks Marburg virus binding to or entry into cells | Potency, µM (highest dose often 37.8 µM), hits mostly inhibitors | actives 1.8% (n = 300,000) | Marburg virus pseudotyped entry inhibition, cell reporter; calls by dose curve; tested in HEK293 cells
HCMV antiviral: blocks human cytomegalovirus replication | HFF cells, HCMV-luciferase reporter, 72 h; stronger effect = lower value | activity change, negative = inhibition, % at 57.5 µM | AID 1259415 | actives 4.5% (n = 410,000); in the data active means activity change below about -60%; inconclusive means no clear call, values can overlap the other calls; inactive means above about -39%
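Luciferase read-out from HCMV-luciferase-infected HFFs (MOI 1 PFU/cell) 72 h post infection at 37C; compounds added after 16 h cell attachment; activity normalized between buffer-only basal and Salinomycin (10uM) inhibitor controls.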
Each line names hits and unclear results; the compound was inactive in the other large screens. Compounds with a hit are over-represented: about 7.8% of the library has one in this group of screens.

CC(C)(C)C1CCc2c(sc(NC(=O)C3CCCO3)c2C(N)=O)C1 (stereo not given)	Vaccinia mCherry inconclusive, HCV inhibitor inconclusive, Vaccinia Venus inconclusive, Lassa entry inh 17.8µM, Marburg entry inh inconclusive, HCMV antiviral inconclusive
CC12C=C(C=Cc3ccc(Br)cc3)C(C)(C1)C(c1ccc(Br)cc1)CC2=O (stereo not given)	none (no result: Vaccinia mCherry, HCV inhibitor, Vaccinia Venus, HCMV antiviral)
COc1cc(-c2nnc3n2N=C(c2ccccc2)CS3)cc(OC)c1OC	Vaccinia mCherry inconclusive, HCV inhibitor 10µM, Vaccinia Venus inconclusive, Lassa entry inh inconclusive, Marburg entry inh inconclusive
N#Cc1cc(N2CCCCC2)c([N+](=O)[O-])cc1C#N	HCMV antiviral -64 (no result: Vaccinia mCherry, Vaccinia Venus)
CC(C)(C)Nc1nc(Cl)nc(NC(C)(C)C)n1	Marburg entry inh inconclusive
Cc1cccc(C)c1OCC(=O)Nc1nonc1-c1ccc(Br)cc1	Lassa entry inh inconclusive (no result: HCV inhibitor)
O=C(Nc1ccncc1)c1c(Cl)cccc1Cl	HCMV antiviral -66 (no result: Vaccinia mCherry, Vaccinia Venus, Lassa entry inh, Marburg entry inh)
CCN1CCN(CCOc2ccc(Cl)cc2)CC1	none
CCc1ccc2[nH]c3nc(SCCN4CCOCC4)nnc3c2c1	HCV inhibitor inconclusive, HCMV antiviral -90.6 (no result: Vaccinia mCherry, Vaccinia Venus, Lassa entry inh, Marburg entry inh)
Cc1ccc(N2C(=O)CS(=O)(=O)C23C(=O)N(Cc2ccccc2C)c2ccccc23)cc1Cl (stereo not given)	Lassa entry inh inconclusive (no result: HCV inhibitor, Marburg entry inh)
O=C(O)c1cc(N2N=C(C(F)(F)F)/C(=C/C=C/c3ccco3)C2=O)ccc1Cl	Marburg entry inh inconclusive, HCMV antiviral -90
Cc1nnsc1C(=O)N/N=C/c1ccccc1	Marburg entry inh inconclusive
Cc1[nH]c2c(F)cccc2c1CC(=O)NCCN1Cc2ccccc2OC(C)C1 (stereo not given)	none (no result: HCV inhibitor, Lassa entry inh, Marburg entry inh, HCMV antiviral)
COCC(=O)Nc1cc(C(=O)N2CCCCC2c2nccn2C)cc2nc(-c3ccccc3)n(C)c12 (stereo not given)	none (no result: HCV inhibitor, Lassa entry inh, Marburg entry inh, HCMV antiviral)
Cc1ccccc1Cn1cc(NC(=O)CSc2nc3c(c(C(F)(F)F)n2)CCc2ccccc2-3)cn1	HCV inhibitor 12.6µM, Marburg entry inh inconclusive (no result: Vaccinia mCherry, Vaccinia Venus)
O=c1[nH]c(=O)n(C2CC(O)C(CO)O2)cc1Br (stereo not given)	Vaccinia mCherry inconclusive, Marburg entry inh inconclusive
CCCN(CCC)CC(O)Cn1c2ccccc2c2ccccc21 (stereo not given)	HCV inhibitor inconclusive, Marburg entry inh 7.08µM
Cc1cccc(-c2nc(CN3CCCC(C(=O)NC4CCCC4)C3)c(C)o2)c1 (stereo not given)	HCV inhibitor inconclusive, Marburg entry inh 15µM (no result: Vaccinia mCherry, Vaccinia Venus)
COc1ccc2c3c([nH]c2c1)[C@H](CO)N(C(=O)c1cccc(F)c1)CC31CCN(S(=O)(=O)c2cccs2)CC1	none (no result: Vaccinia mCherry, HCV inhibitor, Vaccinia Venus, Lassa entry inh, Marburg entry inh)
Cc1nc2ccn(Cc3ccco3)c(=O)c2cc1C(=O)NCc1ccc(F)cc1	Lassa entry inh inconclusive (no result: HCV inhibitor, Marburg entry inh)
CC(C)(C)Nc1nc(NN)nc(NC(C)(C)C)n1	HCV inhibitor inconclusive, Lassa entry inh inconclusive, Marburg entry inh inconclusive, HCMV antiviral -84.6 (no result: Vaccinia mCherry)
CCc1cccc(CC)c1NC(=O)NC1CCCCC1	Marburg entry inh inconclusive
CN(C)c1ccc(NC2=C(Cl)C(=O)c3ccccc3C2=O)cc1	Vaccinia mCherry inconclusive, HCV inhibitor 10µM, Vaccinia Venus 11µM, Lassa entry inh inconclusive, Marburg entry inh inconclusive, HCMV antiviral -97
COc1ccccc1N(CC(=O)NCCSCc1ccccc1)S(=O)(=O)c1ccccc1	Vaccinia Venus inconclusive, HCMV antiviral -73.2 (no result: HCV inhibitor, Lassa entry inh, Marburg entry inh)
Cc1oc(-c2ccc(C(=O)NCc3ccccc3Cl)cc2)nc1CN1CCc2ccccc21	none (no result: HCV inhibitor, Marburg entry inh)
Cc1cc(C)c2c(=O)cc(C(=O)Nc3c(C)n(C)n(-c4ccccc4)c3=O)oc2c1	none (no result: HCV inhibitor)
CCc1cccc(CC)c1NC(=O)CN1CC(C)SC1=NC1CCCCC1 (stereo not given)	Lassa entry inh inconclusive, Marburg entry inh inconclusive, HCMV antiviral -63
CC(C)CSc1nnc(CNC(=O)c2ccccn2)n1C	none (no result: HCV inhibitor, Lassa entry inh, Marburg entry inh, HCMV antiviral)
COC(=O)C1=C(N)Oc2cc(C)n(Cc3ccco3)c(=O)c2C1c1cccc(Cl)c1 (stereo not given)	HCV inhibitor 8.9µM, Vaccinia Venus inconclusive, Marburg entry inh inconclusive (no result: Vaccinia mCherry)
Cc1ccc(NC(=O)COC(=O)Cc2c[nH]c3ccccc23)cc1	none (no result: HCV inhibitor, Lassa entry inh, Marburg entry inh)
COC(=O)C1=C(CN2CCc3ccccc32)NC(=O)NC1c1cc(C)ccc1C (stereo not given)	HCV inhibitor inconclusive, Lassa entry inh inconclusive (no result: Vaccinia mCherry)
O=C(NNc1ncccc1Cl)c1c(Cl)cccc1Cl	HCMV antiviral -67
CC(C)CC1NC(=O)N(CC(=O)N2CCN(S(=O)(=O)c3ccc4ccccc4c3)CC2)C1=O (stereo not given)	Vaccinia Venus inconclusive (no result: Vaccinia mCherry)
CCn1nc(C)cc1C(=O)N1CCCC(C(=O)c2ccc3ccccc3c2)C1 (stereo not given)	HCV inhibitor inconclusive (no result: Vaccinia mCherry, Vaccinia Venus, Lassa entry inh, Marburg entry inh)
CC1(c2ccc(Cl)cc2)CC(C)(C)N(C(=O)c2cccc(F)c2)c2ccccc21 (stereo not given)	HCMV antiviral -65 (no result: HCV inhibitor, Marburg entry inh)
Nc1ccccc1N1C(=O)c2ccccc2C1=O	none (no result: Vaccinia mCherry, HCV inhibitor, Vaccinia Venus, Lassa entry inh, Marburg entry inh)
O=C1NCCOC(=O)[C@H](Cc2ccc(F)cc2)C/C=C\C[C@@H]1CC(=O)N(CCO)Cc1ccccc1	HCV inhibitor 11µM (no result: Lassa entry inh, Marburg entry inh)
O=C(CCC(=O)N/N=C/c1ccco1)N/N=C/c1ccco1	Marburg entry inh inconclusive
COc1ccc(CCNc2ncnc3sccc23)cc1OC	HCV inhibitor inconclusive, Lassa entry inh inconclusive, Marburg entry inh inconclusive, HCMV antiviral -89
COC(=O)C1=C(CN2CCCc3ccccc32)NC(=O)NC1c1ccc(F)cc1 (stereo not given)	Vaccinia mCherry inconclusive, HCV inhibitor inconclusive, Lassa entry inh inconclusive, Marburg entry inh inconclusive, HCMV antiviral -80.8
C=CCn1c(O)c(C(C)=NCc2cc(OC)cc(OC)c2)c(=O)[nH]c1=O	Vaccinia mCherry 8.91µM, HCV inhibitor inconclusive, Vaccinia Venus 5.01µM, Marburg entry inh inconclusive
